Compound activity as filed in PubChem BioAssay.
Only some compounds are listed: those with a hit (about 6.5% of all), similar ones and a draw of the others.
HCMV antiviral: inhibitors of human cytomegalovirus; HFF cells, HCMV-luciferase reporter, 72 h; stronger effect = lower value; activity change, negative = inhibition, % at 57.5 µM; 410,000 tested, 4.5% active; AID 1259415; in the data active = activity change below about -60%; inconclusive = no clear call, values can overlap the other calls; inactive = above about -39%
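Two-dose cell screen: HFF monolayers treated with compounds and infected with luciferase-expressing HCMV at 1 PFU/cell, 72 h at 37C, then lysed for luciferase measurement.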
VACV Venus inh: inhibitors of vaccinia virus (Venus reporter); Vaccinia virus Venus reporter expression, fluorescence; Potency, µM (doses to about 36.5 µM), inactives show top-dose activity change, negative = inhibition, hits mostly inhibitors; 330,000 tested, 0.46% active; AID 720580; calls by dose curve; tested in A549 cells; also: potency is read from the fitted curve at half-maximal effect; nearly all actives have a fitted effect of over 30% in size
VACV mCherry inh: inhibitors of vaccinia virus infection (mCherry reporter signal). Vaccinia virus mCherry reporter infection, fluorescence. Potency, µM (doses to about 36.5 µM), for inactives: at the highest dose activity change, negative = inhibition, hits mostly inhibitors. 310,000 tested, 0.63% active. AID 720579; calls by dose curve; tested in A549 cells; also: potency is read from the fitted curve at half-maximal effect; nearly all actives have a fitted effect of over 35% in size
FMDV inh: blocks foot and mouth disease virus. Potency, µM (titrated, usually from 57.9 µM), for inactives: at the top dose activity change, negative = inhibition, most hits filed as inhibitors. FMDV antiviral cell-based qHTS. 410,000 tested, 1.2% active; calls by dose curve; tested in HEK293T cells; also: read-out not given here; potency is read from the fitted curve at half-maximal effect; nearly all actives have a fitted effect of over 45% in size
Marburg entry inh: Marburg virus entry inhibition; Marburg virus pseudotyped entry inhibition, cell reporter; Potency, µM (highest dose often 37.8 µM), for inactives: at the highest dose activity change, negative = inhibition, actives largely listed as inhibitors; 300,000 tested, 1.8% active; calls by dose curve; tested in HEK293 cells; also: potency is read from the fitted curve at half-maximal effect
Lassa entry inh: blocks Lassa virus binding to or entry into cells; Lassa virus pseudotype entry inhibition, cell reporter; Potency, µM (titrated, usually from 37.9 µM), inactives show at the top dose activity change, negative = inhibition, most hits filed as inhibitors; 300,000 tested, 1.2% active; AID 540256; calls by dose curve; tested in HEK293 cells; also: potency is read from the fitted curve at half-maximal effect; nearly all actives have a fitted effect of over 50% in size
* hit, by the source's call; i = inactive; ? = inconclusive; · = no result shown; ! = not active in a repeat; [ ] = dose if it differs, or a comment. % is scaled to controls: 0 for no effect and ±100 for the full control effect.

SMILES	HCMV antiviral	VACV Venus inh	VACV mCherry inh	FMDV inh	Marburg entry inh	Lassa entry inh
O=C(CSc1n[nH]c(-c2ccccn2)n1)Nc1ccc(F)cc1	?	?	14µM*	12%	?	10µM*
Cc1ccc(NC(=O)c2cccs2)cc1NC(=O)c1ccccc1Cl	-12	·	·	9%	·	·
Nc1c(C(=O)Nc2nc3ccccc3s2)sc2nc(-c3cccs3)ccc12	·	·	·	-104%	5.8µM*	6.5µM*
CCc1cccc(NC(=S)N(CCOC)C2CCN(C(C)=O)CC2)c1	-32	-12%	-14%	-11%	3%[46.1 µM]	-9%
CCn1c(=O)c([N+](=O)[O-])c(NC2CCS(=O)(=O)C2)c2ccccc21 (centres undefined)	-16	2%	-3%	-12%	-14%[46.1 µM]	-11%[46.1 µM]
COc1ccc(OCC(=O)N2c3ccc(C)cc3C3CN(C)CCC32)cc1 (centres undefined)	4	5%	-14%	8%	0%[46.1 µM]	-3%
O=C(Nc1nccs1)c1ccc(S(=O)(=O)NCC2CCCCC2)cc1	-83*	?	?	18%	?	25%[14.3 µM]
CCCCN(C(=O)CSc1n[nH]c(-c2ccc(C)cc2)n1)c1c(N)n(CCCC)c(=O)[nH]c1=O	?	0%	-13%	43%	24%	-1%
O=C1C(NS(=O)(=O)c2ccccc2)=C(N2CCN(c3ccc(F)cc3)CC2)C(=O)c2ccccc21	-40	?	0.32µM*	-15%	·	·
CC(NC(=O)C1CCC(C(C)(C)C)CC1)C(c1ccccc1)N1CCOCC1 (centres undefined)	?	-17%	-11%	-15%	?	-5%[46.1 µM]
CCCN1C(=O)CC[C@@H](S(=O)(=O)c2ccccc2)[C@@H]1c1ccco1	-24	·	·	·	·	·
Cc1[nH]c2c(ccc3cccnc32)c1C	-10	-16%	-11%	15%	0%[14.2 µM]	4%
Nc1nonc1C(=O)NCCNCc1cc(Br)ccc1OCc1ccccc1F	-62*	·	·	?	?	-19%
CC(C)NC(=O)c1ccc2c(c1)N(Cc1ccccc1)C(=O)C(C)(C)O2	-19	-18%	i	-8%	-5%[46.1 µM]	-7%[46.1 µM]
CC(=O)N1c2ccc(S(=O)(=O)NCC3CCC(C(=O)Nc4cccc(F)c4)CC3)cc2CC1C (centres undefined)	-77*	?	-9%	20µM*	·	?
O=C(Nc1ccn(Cc2ccccc2F)n1)c1ccc(COc2cccc(Br)c2)cc1	27	?	-13%	0%	8.9µM*	?
CC1CCCN(CCOCCSc2ccccc2)C1 (centres undefined)	-40	-17%	-23%	-26%	?	?
COc1ccc(NC(=O)CN(C)C(=O)C2CCCO2)cc1 (centres undefined)	-25	·	·	0%	·	·
COC(OC)c1ccnc(-c2ccc(OC(C)=O)cc2)n1	-83*	-7%	i	11%	13%[46.1 µM]	14%[46.1 µM]
CC(C)c1ccc(/C=C/C(=O)Nc2nncs2)cc1	?	-22%	2%	-50%	?	8.9µM*
O=S(=O)(Nc1ccc2c(c1)CCC2)c1cccs1	-7	·	·	57%	-15%	9%
CCN1CCN(C(=O)c2ccc3c(c2)N(Cc2ccc(Cl)cc2)C(=O)c2ccccc2S3(=O)=O)CC1	-61*	-11%	-14%	-14%	-29%[46.1 µM]	-9%[46.1 µM]
Cn1c(N)c(C(=O)COC(=O)c2ccccc2C(=O)c2ccccc2)c(=O)n(C)c1=O	0	·	·	2%	·	·
CCC(C(=O)Nc1c(C)cc(C)cc1C)N1CCCCCC1 (centres undefined)	-7	·	·	1%	·	·
CCC[C@H]1[C@@H](NS(=O)(=O)c2cn(C)cn2)CC[C@@]23CCCN2C(=O)CCC[C@@H]13	-23	·	·	·	·	·
SMILES	HCMV antiviral	VACV Venus inh	VACV mCherry inh	FMDV inh	Marburg entry inh	Lassa entry inh
CN(C)CCCN(C(=O)c1ccc2c(c1)CCCC2)c1nc2cc3c(cc2s1)OCO3	?	?	?	-21%	11µM*	?
Cc1c(O)ccc2c(CN(C)Cc3ccccc3)cc(=O)oc12	-67*	-13%	i	-17%	12µM*	?
Cc1ccc2cc(/C=N/NC(=O)[C@H]3C[C@@H]3c3ccccc3)c(Cl)nc2c1	14	·	·	-19%	4%	0.065µM*
O=C(Nc1cc(S(=O)(=O)N2CCOCC2)ccc1N1CCOCC1)c1cc2c(s1)CCC2	?	1%	-18%	-12%	-13%[46.1 µM]	?
CSCCC(NS(=O)(=O)c1ccc(Cl)cc1)C(=O)N1CCN(c2ccccc2)CC1 (centres undefined)	-34	-7%	-17%	33%	?	-24%
Cc1cc(C(=O)O)c(C)n1-c1ccccc1	26	-13%	-12%	-4%	14%	12%
Cn1nc(C(F)(F)F)c(-c2cccc(C(F)(F)F)c2)c1NC(=O)c1cccnc1	-78*	·	·	-22%	·	·
Oc1cc2c(cc1C(c1ccc(Cl)c(Cl)c1)N1CCCC1)OCO2 (centres undefined)	-97*	-7%	?	?	?	4%[46.1 µM]
CCc1nc2ccccc2c(C(=O)OCC(=O)Nc2cccc(S(=O)(=O)N3CCOCC3)c2)c1C	-32	·	·	20µM*	4.6µM*	?
COc1cc(OC)c2c(-c3cccc(-c4ccc(OC)c(F)c4)c3)cc(=O)oc2c1	-68*	?	?	-8%	·	·
N=c1n(CC(=O)c2ccc([N+](=O)[O-])cc2)c2ccccc2n1Cc1ccccc1Cl	?	-16%	-15%	28µM*	?	-11%
Cc1ccc(S(=O)(=O)NCC(c2cccnc2)N2CCOCC2)cc1 (centres undefined)	-79*	·	·	0%	·	·
CCN(Cc1ccccc1)C(c1ccc(C)cc1)c1nnnn1C(C)(C)C (centres undefined)	-25	-14%	·	?	2%	-10%
COCCNc1nc(CSc2ccccc2)nc2sc(C)c(C)c12	-70*	-23%	i	0%	-4%	?
CCCCN(CC)CCCNC(=O)c1cc2c(=O)n(CC)c3ccccc3c2s1	169	?	-10%	-7%	11µM*	-2%
Cc1ccc(-n2c(=O)c3cccnc3n2CC(=O)Nc2cccc(C)c2C)cc1	-63*	-16%	-18%	-13%	·	7%[46.1 µM]
COc1ccc(C(C)(C)C)cc1NC(=O)CCNC(=O)c1ccco1	?	-8%	-4%	2%	3%[46.1 µM]	?
CCOc1ccc(NC(=O)c2ccc(-c3csc(C)n3)cc2)cc1	16	-18%	-14%	-20%	7%	5%
COc1ccc(CN(C)C(=O)c2[nH]c(C)c(C(C)=O)c2C)cc1F	28	-12%	-7%	6%	-15%[46.1 µM]	-21%
